Measurements: PubChem BioAssay (NCI)
The panel holds about 83,000 compounds, 20% with a hit somewhere; the sample as a whole holds those more often.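 Testing used 96-well plates and a 48-hour single-concentration exposure. Example: -40 means 40% of the starting cells died.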 Calls of active or inactive are those of the source. How the source made its calls: active means growth percent below 10; inactive means the rest.

Tests used:
Experiment in all cases: NCI-60 one-dose screen, 48 h (100 = growth as untreated, 0 = no growth, -100 = all killed)
Settings in all cases: 10 µM unless noted
SK-MEL-2 melanoma = tested on: SK-MEL-2 melanoma
EKVX NSCLC = tested on: EKVX NSCLC
SN12C renal = tested on: SN12C renal
UO-31 renal = tested on: UO-31 renal
TK-10 renal = tested on: TK-10 renal
ACHN renal = tested on: ACHN renal
CAKI-1 renal = tested on: CAKI-1 renal
A498 renal = tested on: A498 renal
CCRF-CEM leukemia = tested on: CCRF-CEM leukemia
MOLT-4 leukemia = tested on: MOLT-4 leukemia
SR leukemia = tested on: SR leukemia
OVCAR-8 ovarian = tested on: OVCAR-8 ovarian
OVCAR-5 ovarian = tested on: OVCAR-5 ovarian
IGROV1 ovarian = tested on: IGROV1 ovarian
OVCAR-3 ovarian = tested on: OVCAR-3 ovarian
NCI/ADR-RES ovarian = tested on: NCI/ADR-RES ovarian
RPMI-8226 leukemia = tested on: RPMI-8226 leukemia
OVCAR-4 ovarian = tested on: OVCAR-4 ovarian
SK-OV-3 ovarian = tested on: SK-OV-3 ovarian
HS 578T breast = tested on: HS 578T breast

Measured: growth

CC[C@@H](C)/C=C(C)/C=C/C(=O)c1c(O)c(-c2ccc(O)cc2)cn(OC2CC(=O)CCC(C)OC(=O)CC2O)c1=O (stereo not given in full)
inactive: SK-MEL-2 melanoma 19.8% | SN12C renal 17.5% | TK-10 renal 43.1% | A498 renal 28.7% | OVCAR-8 ovarian 17.5% | OVCAR-5 ovarian 53.8% | OVCAR-3 ovarian 18.7%
active: EKVX NSCLC 5.02% | UO-31 renal -15.5% | ACHN renal 0.984% | CAKI-1 renal -17.1% | CCRF-CEM leukemia 2.11% | MOLT-4 leukemia 6.27% | SR leukemia 7.95% | IGROV1 ovarian 4.73% | NCI/ADR-RES ovarian 5.21%

COP(=O)(OC)C(c1ccccc1)(c1ccccc1)c1ccccc1
active: IGROV1 ovarian -9.3%
inactive: SK-MEL-2 melanoma 101% | EKVX NSCLC 101% | SN12C renal 97.7% | UO-31 renal 113% | TK-10 renal 69% | ACHN renal 107% | CAKI-1 renal 83% | A498 renal 93% | CCRF-CEM leukemia 84.3% | MOLT-4 leukemia 46.5% | RPMI-8226 leukemia 87.5% | OVCAR-8 ovarian 94.6% | OVCAR-5 ovarian 101% | OVCAR-4 ovarian 93.2% | SK-OV-3 ovarian 108% | OVCAR-3 ovarian 86.7% | HS 578T breast 94.5% | NCI/ADR-RES ovarian 95.9%

CC1C(C)N(C(=O)CCl)c2ccccc2N1C(=O)CCl (stereo not given)
active: SK-MEL-2 melanoma -40.9% | EKVX NSCLC -60% | SN12C renal -26.6% | UO-31 renal -84.8% | TK-10 renal -87.4% | ACHN renal -91.5% | CAKI-1 renal -79.7% | A498 renal -83.5% | CCRF-CEM leukemia -34.6% | MOLT-4 leukemia -26.5% | SR leukemia -29.6% | OVCAR-5 ovarian -77.5% | OVCAR-4 ovarian -27.2% | SK-OV-3 ovarian -20.4% | IGROV1 ovarian -54.6% | OVCAR-3 ovarian -91.1% | HS 578T breast -28.3% | NCI/ADR-RES ovarian -7.93%

Cc1cc(=O)[nH]c(/C(=N/Nc2ccccc2)C(=O)c2ccc(Cl)cc2)n1
inactive: SK-MEL-2 melanoma 102% | EKVX NSCLC 103% | SN12C renal 93.2% | UO-31 renal 116% | TK-10 renal 65.5% | ACHN renal 111% | CAKI-1 renal 104% | A498 renal 84% | CCRF-CEM leukemia 66% | MOLT-4 leukemia 39.8% | RPMI-8226 leukemia 96.6% | OVCAR-8 ovarian 92.8% | OVCAR-5 ovarian 117% | OVCAR-4 ovarian 111% | SK-OV-3 ovarian 98.3% | IGROV1 ovarian 17.6% | OVCAR-3 ovarian 97.5% | HS 578T breast 83.6% | NCI/ADR-RES ovarian 106%

O=[N+]([O-])c1cc([N+](=O)[O-])c(N2CCCC2)cc1NN=C(c1ccc(O)cc1)c1ccc(O)cc1
inactive: EKVX NSCLC 90.5% | SN12C renal 128% | TK-10 renal 131% | ACHN renal 46.9% | CAKI-1 renal 91.9% | A498 renal 122% | CCRF-CEM leukemia 55.3% | MOLT-4 leukemia 57.3% | SR leukemia 77.1% | OVCAR-5 ovarian 38.2% | OVCAR-4 ovarian 81.6% | SK-OV-3 ovarian 39.9% | OVCAR-3 ovarian 89.8% | NCI/ADR-RES ovarian 33.6%
active: SK-MEL-2 melanoma -47.6% | UO-31 renal -78.1% | OVCAR-8 ovarian -45.4%

CS(=O)(=O)N1CCN(Cc2cc3nc(-c4cccc5[nH]ncc45)nc(N4CCOCC4)c3s2)CC1 (tested in a mixture with another compound)
active: UO-31 renal -12.9% | CAKI-1 renal -1.96% | A498 renal -62.1% | MOLT-4 leukemia 8.77% | SK-OV-3 ovarian -25.6% | IGROV1 ovarian -30.2%
inactive: SK-MEL-2 melanoma 33.4% | EKVX NSCLC 16.7% | SN12C renal 17% | TK-10 renal 20.5% | ACHN renal 12.2% | CCRF-CEM leukemia 20.9% | SR leukemia 23.2% | OVCAR-8 ovarian 26.1% | OVCAR-5 ovarian 21.5% | OVCAR-4 ovarian 39.7% | OVCAR-3 ovarian 12.4% | NCI/ADR-RES ovarian 29.6%

Cc1nn(-c2ccccc2)cc1/C=C1\SC(N2CCCCC2)=NC1=O
active: SR leukemia 8.09%
inactive: SK-MEL-2 melanoma 94% | EKVX NSCLC 94.2% | SN12C renal 93% | UO-31 renal 65.1% | TK-10 renal 78.5% | ACHN renal 74.7% | CAKI-1 renal 39.8% | A498 renal 71.3% | CCRF-CEM leukemia 43.6% | MOLT-4 leukemia 58.6% | OVCAR-8 ovarian 81.4% | OVCAR-5 ovarian 103% | SK-OV-3 ovarian 119% | IGROV1 ovarian 68.1% | OVCAR-3 ovarian 96.4% | HS 578T breast 99.7% | NCI/ADR-RES ovarian 89.7%

O=C(CC1Sc2ccccc2NC1=O)NNc1cccc(Cl)c1Cl (stereo not given)
inactive: SK-MEL-2 melanoma 87% | EKVX NSCLC 91.3% | SN12C renal 87.5% | UO-31 renal 61.8% | TK-10 renal 89.9% | ACHN renal 91.4% | CAKI-1 renal 90.4% | A498 renal 61.5% | CCRF-CEM leukemia 70.8% | MOLT-4 leukemia 71.6% | SR leukemia 61% | OVCAR-8 ovarian 82.7% | OVCAR-5 ovarian 80.6% | OVCAR-4 ovarian 88.1% | SK-OV-3 ovarian 70.2% | IGROV1 ovarian 82.1% | OVCAR-3 ovarian 81.7% | NCI/ADR-RES ovarian 96.7%

Nc1ccc2c(c1Br)Cc1ccccc1-2
inactive: SK-MEL-2 melanoma 94.2% | EKVX NSCLC 68% | SN12C renal 86.6% | UO-31 renal 54.4% | TK-10 renal 123% | ACHN renal 95.8% | CAKI-1 renal 98.6% | A498 renal 86.8% | CCRF-CEM leukemia 53.2% | MOLT-4 leukemia 68.4% | SR leukemia 93.6% | OVCAR-5 ovarian 94.6% | OVCAR-4 ovarian 98.6% | SK-OV-3 ovarian 95.4% | IGROV1 ovarian 108% | HS 578T breast 95.4% | NCI/ADR-RES ovarian 100%

O=C1N=C(N2CCOCC2)S/C1=C\c1cn(-c2ccccc2)nc1-c1ccccc1
inactive: SK-MEL-2 melanoma 81.7% | EKVX NSCLC 90% | SN12C renal 92.4% | UO-31 renal 44.3% | TK-10 renal 57.1% | ACHN renal 58.9% | CAKI-1 renal 93.9% | A498 renal 48% | CCRF-CEM leukemia 92.4% | MOLT-4 leukemia 116% | SR leukemia 71.5% | OVCAR-5 ovarian 109% | OVCAR-4 ovarian 25.1% | SK-OV-3 ovarian 83.3% | IGROV1 ovarian 79.9% | OVCAR-3 ovarian 58% | HS 578T breast 57.4% | NCI/ADR-RES ovarian 60.2%

CCCCc1ccc(C(N)=O)nc1
active: A498 renal -4.32% | HS 578T breast -48.3%
inactive: SK-MEL-2 melanoma 96% | EKVX NSCLC 100% | SN12C renal 98.7% | UO-31 renal 88.7% | TK-10 renal 103% | ACHN renal 98.8% | CAKI-1 renal 102% | CCRF-CEM leukemia 92% | MOLT-4 leukemia 101% | RPMI-8226 leukemia 88.6% | OVCAR-5 ovarian 96.2% | OVCAR-4 ovarian 100% | SK-OV-3 ovarian 99.5% | IGROV1 ovarian 19.4% | OVCAR-3 ovarian 107% | NCI/ADR-RES ovarian 106%

O=C(N/N=C/c1cccc([N+](=O)[O-])c1)c1ccc(Br)o1
inactive: SK-MEL-2 melanoma 103% | EKVX NSCLC 103% | SN12C renal 142% | TK-10 renal 129% | ACHN renal 156% | CAKI-1 renal 98.3% | A498 renal 129% | CCRF-CEM leukemia 78.2% | MOLT-4 leukemia 132% | SR leukemia 134% | OVCAR-8 ovarian 39.4% | OVCAR-5 ovarian 107% | OVCAR-4 ovarian 105% | SK-OV-3 ovarian 97.7% | OVCAR-3 ovarian 111% | HS 578T breast 158% | NCI/ADR-RES ovarian 101%
active: UO-31 renal -25.2%

Nc1ccc2c(c1)C(=O)c1cc(Cl)c(Cl)cc1-2
inactive: SK-MEL-2 melanoma 95.8% | EKVX NSCLC 74.1% | SN12C renal 90.8% | UO-31 renal 49.9% | TK-10 renal 113% | ACHN renal 92.1% | CAKI-1 renal 70.4% | A498 renal 76.5% | CCRF-CEM leukemia 82.8% | MOLT-4 leukemia 77.1% | SR leukemia 82% | OVCAR-8 ovarian 92.3% | OVCAR-5 ovarian 95.9% | OVCAR-4 ovarian 89.9% | SK-OV-3 ovarian 97.9% | IGROV1 ovarian 94.6% | OVCAR-3 ovarian 110% | NCI/ADR-RES ovarian 97.3%

O=C(O)C1CCN(S(=O)(=O)c2ccc(-c3ccccc3)cc2)CC1
inactive: EKVX NSCLC 103% | SN12C renal 101% | UO-31 renal 101% | TK-10 renal 133% | ACHN renal 109% | CAKI-1 renal 104% | A498 renal 104% | CCRF-CEM leukemia 90.1% | MOLT-4 leukemia 107% | RPMI-8226 leukemia 58.7% | OVCAR-8 ovarian 81.4% | OVCAR-5 ovarian 125% | OVCAR-4 ovarian 106% | SK-OV-3 ovarian 111% | OVCAR-3 ovarian 112% | NCI/ADR-RES ovarian 117%
active: SK-MEL-2 melanoma 5.44%

O=C1Nc2ccc(Cl)cc2[C@@](C#CC2CC2)(C(F)(F)F)O1
active: IGROV1 ovarian -10.5%
inactive: SK-MEL-2 melanoma 95.5% | EKVX NSCLC 112% | SN12C renal 85.8% | UO-31 renal 116% | TK-10 renal 106% | ACHN renal 88.6% | CAKI-1 renal 91.4% | A498 renal 106% | CCRF-CEM leukemia 87.4% | MOLT-4 leukemia 74.1% | RPMI-8226 leukemia 92.2% | OVCAR-5 ovarian 91.1% | OVCAR-4 ovarian 89.1% | SK-OV-3 ovarian 110% | OVCAR-3 ovarian 101% | HS 578T breast 99.2% | NCI/ADR-RES ovarian 99.1%

Fc1ccc(-c2nn3c(-c4cc(C(F)(F)F)cc(C(F)(F)F)c4)nnc3s2)cc1
inactive: EKVX NSCLC 71.1% | SN12C renal 46.7% | UO-31 renal 29.2% | ACHN renal 11.6% | CAKI-1 renal 69.8% | CCRF-CEM leukemia 87% | MOLT-4 leukemia 93% | RPMI-8226 leukemia 95.6% | OVCAR-8 ovarian 20% | OVCAR-5 ovarian 95.1% | OVCAR-4 ovarian 21.7% | IGROV1 ovarian 21.6% | OVCAR-3 ovarian 12.7% | HS 578T breast 24.8% | NCI/ADR-RES ovarian 40.9%
active: SK-MEL-2 melanoma -33.3% | TK-10 renal -40% | A498 renal -18.5% | SK-OV-3 ovarian -36.1%

O=C1Nc2ccc(C(=O)O)c(O)c2C1=O
inactive: SK-MEL-2 melanoma 103% | EKVX NSCLC 97.8% | SN12C renal 107% | UO-31 renal 91.7% | TK-10 renal 107% | ACHN renal 104% | CAKI-1 renal 92.2% | A498 renal 102% | CCRF-CEM leukemia 94.9% | MOLT-4 leukemia 110% | SR leukemia 105% | OVCAR-8 ovarian 107% | OVCAR-5 ovarian 95.3% | OVCAR-4 ovarian 112% | SK-OV-3 ovarian 110% | IGROV1 ovarian 111% | OVCAR-3 ovarian 113% | HS 578T breast 108% | NCI/ADR-RES ovarian 106%
